Paper PMC12820563, “FoxP3 forms a head-to-head dimer in vivo and stabilizes its multimerization on adjacent microsatellites”
In all, about 16,000 sequences were measured (“rpm ratio (pull-down/input)”: median about 0.94, highest 2% from about 1.7 on). Only a selection was taken, and the highest values are over-represented in it overall.

target: T1, MBP-FoxP1dN (Mus musculus, UniProt P58462 326-579); experiment: PD-seq (MBP pull-down with sequencing); 20 mM Tris-HCl pH 7.5, 100 mM NaCl, 1.5 mM MgCl2, 0.4 uM protein, 0.1 uM dsDNA library, 30 min, room temperature, amylose pull-down; high values mean tight binding; details: protein: recombinant; tags: His6-MBP; chain copies: 2; dsDNA, one strand shown
T1 sequence: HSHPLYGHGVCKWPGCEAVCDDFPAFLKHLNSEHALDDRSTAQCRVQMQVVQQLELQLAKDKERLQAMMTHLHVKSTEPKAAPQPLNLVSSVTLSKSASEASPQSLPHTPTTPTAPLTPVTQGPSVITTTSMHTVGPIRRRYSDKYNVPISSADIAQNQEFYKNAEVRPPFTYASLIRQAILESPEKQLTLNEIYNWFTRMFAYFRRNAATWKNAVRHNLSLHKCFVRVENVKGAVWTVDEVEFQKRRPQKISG
Summary of the method: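 His6-MBP-tagged mouse FoxP3 or FoxP1 fragment lacking the N-terminus, expressed in E. coli, was mixed at 0.4 µM with 0.1 µM Klenow-filled double-stranded degenerate DNA library. Incubation was 30 min at room temperature in Tris pH 7.5 buffer with NaCl and MgCl2. Complexes were caught on amylose resin and washed three times; DNA was released with proteinase K, PCR-barcoded and Illumina-sequenced. Binding is reads-per-million enrichment, pull-down over input, with replicates pooled.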

Sequence	binding signal
GATGATTGTTCTCCCAGCTGATGAATTTTGTTATTCGAGTAAACAAATTTTCCTAATCTTTCTGTTCAAGCGCCATCTAC	2.37 RPM ratio (pull-down/input)
GATGATTGTTCTCCCAGCTGATGAATTTACGTCATCGAGTAAACAAATTTTCCTAATCTTTCTGTTCAAGCGCCATCTAC	1.45 RPM ratio (pull-down/input)
GATGATTGTTCTCCCAGCTGATGAATTGAGGTCCTCGAGTAAACAAATTTTCCTAATCTTTCTGTTCAAGCGCCATCTAC	0.772 RPM ratio (pull-down/input)
GATGATTGTTCTCCCAGCTGATGAATTGTTTATGTCGAGTAAACAAATTTTCCTAATCTTTCTGTTCAAGCGCCATCTAC	2.77 RPM ratio (pull-down/input)
GATGATTGTTCTCCCAGCTGATGAATTGAATGTTTCGAGTAAACAAATTTTCCTAATCTTTCTGTTCAAGCGCCATCTAC	1.01 RPM ratio (pull-down/input)
GATGATTGTTCTCCCAGCTGATGAATTACTATATTCGAGTAAACAAATTTTCCTAATCTTTCTGTTCAAGCGCCATCTAC	1.23 RPM ratio (pull-down/input)
GATGATTGTTCTCCCAGCTGATGAATTATTATGATCGAGTAAACAAATTTTCCTAATCTTTCTGTTCAAGCGCCATCTAC	1.41 RPM ratio (pull-down/input)
GATGATTGTTCTCCCAGCTGATGAATTAGGTGATTCGAGTAAACAAATTTTCCTAATCTTTCTGTTCAAGCGCCATCTAC	1.06 RPM ratio (pull-down/input)
GATGATTGTTCTCCCAGCTGATGAATTGCGCTAGTCGAGTAAACAAATTTTCCTAATCTTTCTGTTCAAGCGCCATCTAC	1.06 RPM ratio (pull-down/input)
GATGATTGTTCTCCCAGCTGATGAATTATTAACCTCGAGTAAACAAATTTTCCTAATCTTTCTGTTCAAGCGCCATCTAC	1.06 RPM ratio (pull-down/input)
GATGATTGTTCTCCCAGCTGATGAATTGTTAAACTCGAGTAAACAAATTTTCCTAATCTTTCTGTTCAAGCGCCATCTAC	1.1 RPM ratio (pull-down/input)
GATGATTGTTCTCCCAGCTGATGAATTTCTGTCGTCGAGTAAACAAATTTTCCTAATCTTTCTGTTCAAGCGCCATCTAC	0.96 RPM ratio (pull-down/input)
GATGATTGTTCTCCCAGCTGATGAATTTTTATTCTCGAGTAAACAAATTTTCCTAATCTTTCTGTTCAAGCGCCATCTAC	1.06 RPM ratio (pull-down/input)
GATGATTGTTCTCCCAGCTGATGAATTTCACCCATCGAGTAAACAAATTTTCCTAATCTTTCTGTTCAAGCGCCATCTAC	0.921 RPM ratio (pull-down/input)
GATGATTGTTCTCCCAGCTGATGAATTTTTTTATTCGAGTAAACAAATTTTCCTAATCTTTCTGTTCAAGCGCCATCTAC	0.953 RPM ratio (pull-down/input)
GATGATTGTTCTCCCAGCTGATGAATTGTAAACATCGAGTAAACAAATTTTCCTAATCTTTCTGTTCAAGCGCCATCTAC	2.78 RPM ratio (pull-down/input)

Sequence	binding signal
GATGATTGTTCTCCCAGCTGATGAATTGTGTACCTCGAGTAAACAAATTTTCCTAATCTTTCTGTTCAAGCGCCATCTAC	1.6 RPM ratio (pull-down/input)
GATGATTGTTCTCCCAGCTGATGAATTTAATTTGTCGAGTAAACAAATTTTCCTAATCTTTCTGTTCAAGCGCCATCTAC	1.25 RPM ratio (pull-down/input)
GATGATTGTTCTCCCAGCTGATGAATTTGACTATTCGAGTAAACAAATTTTCCTAATCTTTCTGTTCAAGCGCCATCTAC	0.903 RPM ratio (pull-down/input)
GATGATTGTTCTCCCAGCTGATGAATTTGTTTGCTCGAGTAAACAAATTTTCCTAATCTTTCTGTTCAAGCGCCATCTAC	2.43 RPM ratio (pull-down/input)
GATGATTGTTCTCCCAGCTGATGAATTCACAACATCGAGTAAACAAATTTTCCTAATCTTTCTGTTCAAGCGCCATCTAC	2.11 RPM ratio (pull-down/input)
GATGATTGTTCTCCCAGCTGATGAATTTATTTCATCGAGTAAACAAATTTTCCTAATCTTTCTGTTCAAGCGCCATCTAC	1.16 RPM ratio (pull-down/input)
GATGATTGTTCTCCCAGCTGATGAATTTTCAACATCGAGTAAACAAATTTTCCTAATCTTTCTGTTCAAGCGCCATCTAC	1.14 RPM ratio (pull-down/input)
GATGATTGTTCTCCCAGCTGATGAATTCGTGTGTTCGAGTAAACAAATTTTCCTAATCTTTCTGTTCAAGCGCCATCTAC	1.22 RPM ratio (pull-down/input)
GATGATTGTTCTCCCAGCTGATGAATTTTGATTATCGAGTAAACAAATTTTCCTAATCTTTCTGTTCAAGCGCCATCTAC	1.79 RPM ratio (pull-down/input)
GATGATTGTTCTCCCAGCTGATGAATTATACCCGTCGAGTAAACAAATTTTCCTAATCTTTCTGTTCAAGCGCCATCTAC	0.898 RPM ratio (pull-down/input)
GATGATTGTTCTCCCAGCTGATGAATTGTTTACCTCGAGTAAACAAATTTTCCTAATCTTTCTGTTCAAGCGCCATCTAC	2.65 RPM ratio (pull-down/input)
GATGATTGTTCTCCCAGCTGATGAATTTTCTAGCTCGAGTAAACAAATTTTCCTAATCTTTCTGTTCAAGCGCCATCTAC	0.887 RPM ratio (pull-down/input)
GATGATTGTTCTCCCAGCTGATGAATTTACTTCTTCGAGTAAACAAATTTTCCTAATCTTTCTGTTCAAGCGCCATCTAC	1.33 RPM ratio (pull-down/input)
GATGATTGTTCTCCCAGCTGATGAATTGCTTAGGTCGAGTAAACAAATTTTCCTAATCTTTCTGTTCAAGCGCCATCTAC	1.02 RPM ratio (pull-down/input)
GATGATTGTTCTCCCAGCTGATGAATTTGTACTCTCGAGTAAACAAATTTTCCTAATCTTTCTGTTCAAGCGCCATCTAC	1.15 RPM ratio (pull-down/input)
